Measurements reported in PubChem BioAssay.

These compounds were tested on Lefty1 (assay: Lefty1 protein binding to printed compounds – biochemical, small-molecule microarray, 635/667 nm fluorescence, primary screen (AID 1139)). Details: fluorescence 635/667, higher = more signal.

| SMILES | composite z-score |
| --- | --- |
| COCCOC(=O)N1C(=O)[C@@]2(c3ccccc31)[C@H](c1ccc(O)cc1)N1[C@H](c3ccccc3)[C@H](c3ccccc3)OC(=O)[C@H]1[C@@H]2C(=O)Nc1nc2ccccc2s1 | 0.259 |
| C=CCOC(=O)[C@H]1[C@@H]2C(=O)O[C@@H](c3ccccc3)[C@@H](c3ccccc3)N2[C@@H](c2ccc(OCCOC(=O)[C@H]3C[C@H]4C(=O)N[C@@H](CCCCN(C)C)C(=O)N4[C@H]3c3ccc(O)cc3)cc2)[C@]12C(=O)Nc1ccc(I)cc12 | 1.59 |
| NC(=O)[C@@H]1[C@H]2C(=O)O[C@H](c3ccccc3)[C@H](c3ccccc3)N2[C@H](c2ccc(O)cc2)[C@@]12C(=O)Nc1ccccc12 | -0.827 |
| CC(C)C[C@@H]1NC(=O)[C@H](C(C)C)NC(=O)[C@@]23C(=O)N[C@@H](Cc4ccccc4)C2[C@H](C)[C@@]2(C)O[C@H]2C3/C=C/CC/C=C/CNC1=O (stereo not given in full) | 1.15 |
| COC(=O)C(CC#Cc1ccc2c(c1)[C@]1(C(=O)N2)[C@H](c2ccc(OCCO)cc2)N2[C@H](c3ccccc3)[C@H](c3ccccc3)OC(=O)[C@H]2[C@@H]1C(=O)Nc1nc2ccccc2s1)C(=O)OC | 0.417 |
| O=C1NC(=O)C2C1C=CC(C(O)c1cc(C(F)(F)F)cc(C(F)(F)F)c1)N2Nc1ccccn1 (stereo not given) | 0.187 |
| Cc1ccc(S[C@]2(C(=O)NCCCN(C)C)CC(=O)N(Cc3cc(C(F)(F)F)cc(C(F)(F)F)c3)[C@@H]2c2ccc(CO)cc2I)cc1 | -0.536 |
| C=C(C(=O)CC[C@@H](OC(=O)c1cccnc1)c1ccccc1OCCO)C(C)C | 1.23 |
| COc1cc(NN2C(C(O)c3ccco3)C=CC3C(=O)N(c4ccccc4)C(=O)C32)cc(OC)c1OC (stereo not given) | 0.199 |
| COC(=O)[C@@]1(Cc2ccc(OC)cc2)[C@H]2c3cc(C(=O)N(C)C)n(CCc4ccccn4)c3C[C@H]2CN1C(=O)c1ccccc1 | -0.919 |
| O=C(NC1CC1)[C@@H]1c2ccccc2C(=O)N(Cc2ccccc2Cl)[C@H]1c1ccc(CO)cc1 | 0.233 |
| COC(=O)[C@@]1(Cc2ccc(F)cc2)[C@H]2c3cc(C(=O)N(C)C)n(Cc4ccccc4)c3C[C@H]2CN1C(=O)c1ccccc1 | 0.0954 |
| O=C1C2C=CC(C(O)CCc3ccccc3)N(Nc3ccccc3F)C2C(=O)N1c1ccccc1 (stereo not given) | 0.0364 |
| C=C[C@H](CO[Si](CC)(CC)CC)N(Cc1ccc(OC(C)=O)c(OC)c1)S(=O)(=O)c1ccc(Br)cc1 | 0.237 |
| O=C1O[C@@H](c2ccccc2)[C@@H](c2ccccc2)N2[C@@H](c3ccccc3OCCO)[C@]3(C(=O)Nc4ccc(C#CC5=CCCCC5)cc43)[C@@H](C(=O)N3CCCCCCC3)[C@H]12 | 1.63 |
| CCOC(=O)[C@H]1C/C=C/C[C@H](C(=O)OCC)C(=O)O[C@H]2[C@@H](OC)O[C@H](CO)[C@@H](OC(=O)c3c(OC)cccc3OC)[C@@H]2OC1=O | 0.639 |
| CCC(CC)C(O)C1C=CC2C(=O)NC(=O)C2N1Nc1ccc(Cl)cc1Cl (stereo not given) | 0.359 |
| CCOC(=O)C[C@H]1[C@H](OC(=O)c2ccc(C(=O)c3ccccc3)cc2)[C@@H](NC(=O)c2ccc3ccccc3c2)c2cc(OCCCO)ccc2N1C(=O)Cc1ccc(OC)cc1 | 0.199 |

| SMILES | composite z-score |
| --- | --- |
| COC(=O)[C@@]1(CCC(=O)OC(C)(C)C)N=C(c2ccc(OCCCO)cc2)O[C@H]1c1ccccc1N=[N+]=[N-] | 0.303 |
| COC(=O)[C@@]1(Cc2ccc(OC)cc2)[C@H]2c3cc(C(=O)N(C)C)n(Cc4ccccn4)c3C[C@H]2CN1C(=O)c1ccccc1 | -0.805 |
| CCCC[C@@H]1C[C@H]1[C@@H](NC(=O)c1ccccc1)c1ccc(C(=O)OC)cc1 | -0.684 |
| CCCCCCc1nc(-c2ccc(OC)nc2)cc2c1[Si](C(C)C)(C(C)C)O[C@H]2c1ccccc1 | 1.44 |
| COC(=O)C(CC#Cc1ccc2c(c1)[C@]1(C(=O)N2)[C@H](C(=O)Nc2nc3ccccc3s2)[C@H]2C(=O)O[C@H](c3ccccc3)[C@H](c3ccccc3)N2[C@@H]1c1ccccc1OCCO)C(=O)OC | 0.625 |
| CN(C)C(=O)[C@@]1(CCS(=O)(=O)c2ccccc2)COC(c2ccc(OCCCO)cc2)=N1 | -0.589 |
| COc1ccc(C#Cc2ccc3c(c2)[C@]2(C(=O)N3)[C@H](C(=O)Nc3nc4ccccc4s3)[C@H]3C(=O)O[C@H](c4ccccc4)[C@H](c4ccccc4)N3[C@@H]2c2ccc(O)cc2)cc1 | 1.72 |
| C=C(CC1([C@@H](NP(=O)(c2ccccc2)c2ccccc2)[C@H]2C[C@@H]2CCCC)CC1)c1ccccc1 | -0.415 |
| C=CCN1C(=O)[C@@]2(CC=C)N=C(c3ccc(OCCCO)cc3)O[C@H]2c2ccccc21 | 1.17 |
| CCCC[C@@H]1C[C@H]1[C@@H](NC(=O)c1ccco1)c1ccc(-c2ccccc2)cc1 | -0.0072 |
| C=C(C)[C@@H]1CC=C(C(O)C2C=CC3C(=O)N(C)C(=O)C3N2Nc2ccccc2)CC1 (stereo not given in full) | 0.987 |
| O=C1C2C=CC(C(O)Cc3ccccc3)N(n3cnnc3)C2C(=O)N1Cc1ccccc1 (stereo not given) | -0.648 |
| C=C(COC)/C(=C/C[C@@H](OC(C)=O)c1ccc(OCCO)cc1)c1cnc2ccccc2c1 | 1.29 |
| COCCOC(=O)N1C(=O)[C@@]2(c3cc(C#CCNC(N)=O)ccc31)[C@H](C(=O)N1CCN(c3ncccn3)CC1)[C@H]1C(=O)O[C@H](c3ccccc3)[C@H](c3ccccc3)N1[C@@H]2c1ccc(OCCO)cc1 | 0.465 |
| C=CCOC(=O)[C@@H]1[C@H]2C(=O)O[C@H](c3ccccc3)[C@H](c3ccccc3)N2[C@H](c2ccc(OCCOC(=O)[C@@H]3C[C@@H]4C(=O)NCC(=O)N4[C@@H]3c3ccc(O)cc3)cc2)[C@@]12C(=O)Nc1ccc(I)cc12 | 0.734 |
| CC#CC(=O)Oc1ccccc1C=CC(=O)OCC | 0.51 |
| CCCC[C@@H]1C[C@H]1[C@@H](NC(=O)c1ccco1)c1ccccc1C(F)(F)F | -0.302 |
